# Reference: PubChem BioAssay (NCATS)
# The source made the active and inactive calls. The call rests on the fitted dose curve; in most records, active means well fitted activation curve with a large enough effect; inconclusive means small, poorly fitted or top-dose-only effect; inactive means flat fitted curve, though single readings scatter.
# Test: Cellular Toxicity (caspase-3) SHSY5Y (AID 657)
# Conditions: SH-SY5Y caspase-3 activation, DMSO zero, 10 µM staurosporine = 100%; series mostly up to 91.7 µM; caspase-3 activation: at the top concentration
# Description: NIH Chemical Genomics Center [NCGC]
# NIH Molecular Libraries Screening Centers Network [MLSCN]
# National Institutes of Environmental Health Sciences [NIEHS]
# National Toxicology Program [NTP]
# We have developed a 1536-well cell-based assay for quantitative high throughput screening (qHTS) against a number of cell lines to determine in vitro caspase 3/7 activity of small molecules. This particular assay uses the SH-SY5Y cell line which is derived from human neuroblastoma.
# NCGC Assay Protocol Summary:
# The Caspase-Glo 3/7 assay (Promega) is a homogeneous method to measure caspase-3 and caspase-7 activities in cultured cells. The quantitation of caspase 3/7 activity is based on the cleavage of a peptide-aminoluciferin substrate. After caspase cleaves the substrate the free aminoluciferin is liberated and serves as the substrate of luciferase, which generates the light. The luminescent signal is proportional to the amount of caspase 3/7 activity present.
# Using the Caspase-Glo 3/7 assay, the amount of caspase 3/7 activity was measured in the SH-SY5Y cell line with complete culture medium following compound treatment for 16 hours. The assay was performed in opaque white 1536-well plates. In the screen, staurosporine and doxorubicin were used as positive controls. Library compounds were measured for their ability to cause the activation of caspase 3/7 in the cell line, as reflected by an increase in luminescence signal, in a concentration-dependent manner. Data were normalized to the controls for basal activity (DMSO only) and 100% stimulation (10 uM staurosporine). AC50 values were determined from concentration-response data modeled with the standard Hill equation.
# qHTS protocol for caspase 3/7 assay in SH-SY5Y cells
# [Step] [Parameter] [Value] [Description]
# 1. Reagent; 5 uL; 1500 SH-SY5Y cells/well
# 2. Time; 5 hr; 37 °C incubation
# 4. Controls; 23 nL; doxorubicin 7 pM to 100 uM & staurosporine 1.4 pM to 20 uM
# 5. Time; 16 hr; 37 °C incubation
# 6. Reagent; 5 uL; Caspase-Glo 3/7 reagent
# 7. Time; 1 hr; Room Temperature
# 8. Detection; Luminescence; Viewlux plate reader
# Keywords: caspase 3/7, apoptosis, SH-SY5Y cell line, luminescence, NTPHTS, NTPHTS_NCGC, NIEHS, EPA, DSSTox, MLSMR, MLSCN, NIH Roadmap, qHTS, NCGC
row,Compound,caspase-3 activation
1,CC(=O)Nc1ccc(C(=O)O)cc1,0.188% (inactive)
2,Cc1cc(=O)[nH]c(=S)[nH]1,-0.577% (inactive)
3,CC(=O)Nc1ccccc1,2.33% (inactive)
4,CC(=O)Nc1cccc(O)c1,2.45% (inactive)
5,CCCC(O)C(CC)CO (configuration not stated),0.8% (inactive)
6,CC(=O)NS(=O)(=O)c1ccc(N)cc1,-0.412% (inactive)
7,O=C1c2cccc(O)c2C(=O)c2c(O)cccc21,1.39% (inactive)
8,FC(F)(F)C(Cl)Br (configuration not stated),-1.04% (inactive)
9,COc1ccc(O)cc1,-0.971% (inactive)
10,O=C(c1ccccc1)C(O)c1ccccc1 (configuration not stated),-0.885% (inactive)
11,CCCCCC(N)=O,2.2% (inactive)
12,Cc1cc(C)nc(NS(=O)(=O)c2ccc(N)cc2)n1,0.762% (inactive)
13,C=CCNC(N)=S,0.579% (inactive)
14,CC1CC(OC(=O)c2ccccc2O)CC(C)(C)C1 (configuration not stated),4.46% (inactive)
15,O=C1C(c2[nH]c3ccccc3c2O)=Nc2ccccc21,22.7% (inactive)
16,Cc1c(N(C)C)c(=O)n(-c2ccccc2)n1C,-0.791% (inactive)
17,O=C(O)CCCCC1CCSS1 (configuration not stated),-2.09% (inactive)
18,Nc1ccc(S(=O)(=O)c2ccc(N)cc2)cc1,1.25% (inactive)
19,CCN(CC)C(=O)c1cccc(C)c1,2.52% (inactive)
20,CC(=O)OCC(COC(C)=O)OC(C)=O,1.54% (inactive)
21,CCCCCCCC(=O)OCC(COC(=O)CCCCCCC)OC(=O)CCCCCCC,-1.44% (inactive)
22,CCCCOC(=O)c1ccc(N)cc1,-0.191% (inactive)
